In the library only some 3.7% were active in any assay of this set; here they are far more common.
GALK inh = inhibitors of human galactokinase (GALK); P51570; recombinant GALK, Kinase-Glo ATP luminescence, 1 h; Potency, µM (series often up to 57.5 µM), actives largely listed as inhibitors; 44,000 tested, under 10 active; AID 1347072
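Luminescent ATP-depletion readout (Kinase-Glo Plus) after 1 h room-temperature incubation of human GALK (5 nM) with galactose 100 µM and ATP 35 µM, pH 8.0 HEPES/Mg2+ buffer; compounds tested in qHTS format.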
NTMT1 inh = inhibitors of human N-terminal methyltransferase NTMT1; hit rate 2.5% among 59,000; Q9BV86; Potency, µM (series often up to 114 µM), hits mostly inhibitors; NTMT1 MTase-Glo SAH luminescence, purified enzyme; also: nearly all actives have a fitted effect of over 65% in size
FH mod = Identification of activators of human fumarate hydratase by quantitative high-throughput screening. Fumarate hydratase, mitochondrial (Homo sapiens), P07954. FH coupled MDH/diaphorase resazurin fluorescence, 15 min. Potency, µM (top dose mostly 79.9 µM), most hits filed as inhibitors. hit rate 0.22% among 54,000. AID 1347055, 2019; also: the screen sought activators but most active calls are inhibition curves; nearly all actives have a fitted effect of over 45% in size
Target sequence (P07954 whole entry, looked up): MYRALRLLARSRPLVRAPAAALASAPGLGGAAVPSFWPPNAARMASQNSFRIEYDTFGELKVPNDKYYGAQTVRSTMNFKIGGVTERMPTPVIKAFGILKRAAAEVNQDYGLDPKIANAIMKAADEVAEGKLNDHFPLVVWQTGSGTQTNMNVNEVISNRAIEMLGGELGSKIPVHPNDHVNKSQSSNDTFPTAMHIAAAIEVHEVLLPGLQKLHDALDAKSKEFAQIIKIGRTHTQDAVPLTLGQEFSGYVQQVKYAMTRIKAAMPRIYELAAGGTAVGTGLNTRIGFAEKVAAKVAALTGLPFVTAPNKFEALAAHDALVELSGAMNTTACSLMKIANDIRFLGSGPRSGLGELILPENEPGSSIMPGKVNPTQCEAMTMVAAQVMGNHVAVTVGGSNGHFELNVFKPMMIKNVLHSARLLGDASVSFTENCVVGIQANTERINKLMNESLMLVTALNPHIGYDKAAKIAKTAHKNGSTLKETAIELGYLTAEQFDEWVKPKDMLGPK
TSG101-PTAP inh = inhibitors of HIV-1 PTAP binding to human TSG101, validation | Q99816 | Fluorescence polarization, FITC-PTAP peptide/Tsg101, 20 min | Potency, µM (doses to about 115 µM), hits mostly inhibitors | 44,000 tested, under 10 active | AID 1347069
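Fluorescence polarization: Tsg101 binding domain (10 uM final) in 10 mM HEPES pH 7.5, 0.15 M NaCl, 0.01% Tween 20, 3 mM EDTA, 0.1 mM TCEP; compounds pinned; FITC-PTAP peptide 50 nM final; 20 min, r.t.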
DRV1 agonist = agonists of human resolvin D1 receptor DRV1 (GPR32); O75388; CHO-K1 GPR32 beta-arrestin PathHunter luminescence, 90 min; zero percent set by DMSO-only wells; activation, % at 76.9 µM; hit rate 2.5% among 48,000; AID 1346428;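 active = activation of at least 60% and not above a set upper limit, about 1 call in 100 departs from these limits; inconclusive = activation of 40% to 60%, or above that upper limit; inactive = activation under 40%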
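Step 1: seed CHO-K1 GPR32 beta-arrestin cells, 2,500/well, overnight at 37 °C. Step 2: add compounds, 90 min at 37 °C. Step 3: detection reagent, 1 h ambient, then luminescence.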
B2AR arrestin ag = beta-arrestin recruitment by human beta2-adrenergic receptor ligands. AID 1347077. HTLA Tango cells, beta-arrestin recruitment, luciferase luminescence, 18 h. Potency, µM (top dose mostly 46.1 µM), actives largely listed as activators. P07550. 44,000 tested, under 10 active
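Luminescence read-out: arrestin recruitment to recombinant beta2-AR releases tTA, inducing luciferase. Cells exposed 18 hr at 37 degrees C to up to 46 microM compound; %Activity from corrected signal, concentration-response curves classified by r2, magnitude and efficacy.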
Numbers stand for hits; n = inactive; u = inconclusive; x = no result given; ! = repeats disagree. Unless noted, calls follow the shape of the dose curve; as a rule, active = well fitted curve in the direction sought with a large enough effect; inconclusive = small, poorly fitted or top-dose-only effect, or another doubt; inactive = no such curve, though single readings can be large; an effect the other way counts as inactive or inconclusive.

SMILES	GALK inh	NTMT1 inh	FH mod	TSG101-PTAP inh	DRV1 agonist	B2AR arrestin ag
CC(C)(C)c1ccc(C(=O)NNc2ncnc3c2cnn3-c2ccccc2)cc1	n	n	n	n	104	n
COc1cc(O)c(C(CC(=O)N2CCCC(C)C2)c2ccc(OC)c(OC)c2)c(OC)c1 (centres undefined)	x	n	x	x	x	x
O=C(Cn1nc(-c2cccnc2)ccc1=O)NCCc1ccccc1	x	n	x	x	x	x
COc1ccc(NC(=O)c2nnn(CC(=O)Nc3ccc(C)c(C)c3)c2N)cc1OC	n	n	n	n	91	n
C#Cc1cccc(Nc2nc3cc(C(=O)O)ccc3c3cncnc23)c1	x	25µM	u	x	x	x
CCOC(=O)C1CCN(C(=O)C(C)(C)NC(=O)Nc2ccc3ccccc3c2)CC1	x	n	x	x	x	x
COc1ccc(CN2CCN(C(c3ccc(F)cc3)c3ccc(F)cc3)CC2)c(OC)c1OC	x	n	n	x	78	x
COCCCc1sc(-c2ccccc2)nc1C(=O)Nc1ccccc1-c1nc2cc(CN3CCCC3)cnc2s1	x	n	n	x	x	x
COc1ccc(N2CCN(CC(O)COc3c(OC)cccc3OC)CC2)cc1 (centres undefined)	n	n	n	n	n	n
Cc1c(Cl)ccc2sc(N3CCN(C(=O)C4CC4)CC3)nc12	n	u	n	n	76	n
Cc1nc(-c2ccc(S(=O)(=O)NCc3ccc(OC(C)C)cc3)cc2)co1	n	n	n	n	u	n
N#Cc1c(C(=O)c2cccs2)no[n+]1[O-]	x	n	x	x	x	x
COc1cc(N2CCC(N3CCN(C)CC3)CC2)ccc1Nc1ncc(Cl)c(Nc2ccccc2S(=O)(=O)C(C)C)n1	x	25µM!	u	x	x	x
CC(=O)c1ccc(N2CCN(S(=O)(=O)c3ccc4c(c3)oc(=O)n4C)CC2)cc1	x	n	x	x	x	x
O=C(NCCc1ccccc1)c1ccc(Cn2c(SCc3ccccc3F)nc3cccnc32)cc1	n	89.1µM	n	n	n	n
COc1ccc(CC(=O)NCCc2csc3nc(-c4ccccc4F)nn23)cc1	n	n	n	n	n	n
Cc1cc(C)nc(NCc2ccc(O)c3ncccc23)c1	x	n	x	x	x	x
COc1ccc(N2CCN(C(=O)Nc3ccc(Cl)cc3)CC2)cc1	n	n	n	n	n	n
C=C(c1ccc(C(=O)O)cc1)c1cc2c(cc1C)C(C)(C)CCC2(C)C	x	112µM!	n	x	n	x
COC(=O)c1c(NC(=O)COc2c(C)cccc2C)sc2c1CCCC2	n	n	n	n	n	n
CC(=O)N1CCCC1c1nc2ccccc2n1Cc1c(F)cccc1Cl (centres undefined)	n	89µM	n	n	n	n
COc1ccc(CSc2nc3ncc(Br)cc3[nH]2)cc1F	x	n	x	x	x	x
O=C(/C=C/c1ccc2ccc(C(F)(F)F)cc2n1)c1ccncc1	x	n	x	x	x	x
Cc1ccc(-c2c(C)n3c4c(=O)n(C)c(=O)n(C)c4nc3n2CCCO)cc1	n	u	n	n	60.3	n
COc1ccc(NS(=O)(=O)c2ccc3[nH]c4c(c3c2)CCCCC4)cc1	n	u	n	n	74	n
SMILES	GALK inh	NTMT1 inh	FH mod	TSG101-PTAP inh	DRV1 agonist	B2AR arrestin ag
Cc1cc(C)cc(NC(=O)N2CCC(N3CCCCC3)CC2)c1	n	89µM	n	n	n	n
COc1cc(C(=O)NC2CCN(C)CC2)ccc1Nc1ncc2c(n1)N(C1CCCC1)CCC(=O)N2C(C)C	x	22µM	n	x	x	x
Oc1ccc(Nc2ccccc2F)c2cccnc12	x	28µM	x	x	x	x
COCCNc1cc2c(cc1[S+](=O)([O-])Nc1ccc(C)c(C)c1)CCC(=O)N2	x	n	x	x	x	x
Oc1ccc(-c2ccccc2F)c2cccnc12	x	n	x	x	x	x
Cc1ccc(NC(=O)Cn2c(=O)oc3cc(S(=O)(=O)N4CCCCC4)ccc32)c(C)c1	n	n	n	n	115.0	n
